{"source": "PubChem BioAssay (Tox21)", "key": {"[1]": {"assay": "qHTS assay to identify small molecule agonists of the hypoxia (HIF-1) signaling pathway - cell viability counter screen (AID 1224844; calls by dose curve; further: nearly all actives have a fitted effect of over 50% in size)", "how_it_was_run": "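ME-180 HRE-bla cells, 2,000/well, 0.5% dialyzed FBS; 5 hr settle, 17 hr compound at 37C/5% CO2; CCF4-AM reporter read first, then CellTiter-Glo luminescence after 30 min RT.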"}, "[2]": {"assay": "qHTS assay to identify small molecule agonists of H2AX (AID 1224845; active means well fitted activation curve with a large enough effect in the signal ratio in the repeat runs, not every such curve was filed as active; the % refers to the signal ratio)", "how_it_was_run": "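Wild-type CHO-K1 cells plated overnight, then exposed 3 hr at 37C to compounds at 15 concentrations (0.76% DMSO). Lysed, then HTRF anti-pH2AX(S139)-cryptate/anti-H2AX-d2 detection after 24 hr at room temperature; emissions 665 and 620 nm.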"}, "[3]": {"assay": "qHTS assay to identify small molecule agonists of H2AX - cell viability counter screen (AID 1224847; calls by dose curve; further: top concentration of the series differs between compounds; nearly all actives have a fitted effect of over 30% in size)", "how_it_was_run": "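We seed wild-type CHO-K1 cells overnight, treat them for 3 hr at 37C with compounds in 15-concentration series, and quantify remaining viability by CellTiter-Glo luminescence.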"}, "[4]": {"assay": "qHTS RealTime-Glo MT Cell Viability Assay in HepG2 cells - 24 hour (AID 1224867); further: nearly all actives have a fitted effect of over 50% in size", "how_it_was_run": "(§1)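 Viability was tracked continuously by NanoLuc luminescence from prosubstrate reduced by living HepG2 cells, at successive time points over 40 h of compound exposure. Cells with reagent were preincubated 5 h at 37 °C before compound addition.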"}, "[5]": {"assay": "A CellTox Green Cytotoxicity Assay to monitor cytotoxicity in HEK293 cells - 0 hour (AID 1224869)", "how_it_was_run": "(§2)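 Nonlytic real-time cytotoxicity: HEK293 + CellTox Green reagent plated, 5 h preincubation, pintool compound addition (23 nL in DMSO), 37 C for 40 h, fluorescence measured at successive time points.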"}, "[6]": {"assay": "qHTS RealTime-Glo MT Cell Viability Assay in HepG2 cells - 40 hour (AID 1224870)", "how_it_was_run": "(§3)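 HepG2 cells mixed with RealTime-Glo MT reagents (NanoLuc plus cell-permeant prosubstrate) were seeded at 600 cells/well, incubated 5 h at 37 C/5% CO2, then pinned with compounds in DMSO; nonlytic luminescence tracked viability during 40 h treatment.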"}, "[7]": {"assay": "A CellTox Green Cytotoxicity Assay to monitor cytotoxicity in HEK293 cells - 40 hour (AID 1224871)", "how_it_was_run": "as §2"}, "[8]": {"assay": "qHTS RealTime-Glo MT Cell Viability Assay in HEK293 cells - 16 hour (AID 1224872)", "how_it_was_run": "(§4)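 Viability tracked continuously by luminescence as live cells reduce a prosubstrate for NanoLuc; HEK293 cells preincubated 5 h, compound-treated at 37 C, and read at 0, 8, 16, 24, 32 and 40 h.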"}, "[9]": {"assay": "qHTS RealTime-Glo MT Cell Viability Assay in HEK293 cells - 40 hour (AID 1224874)", "conditions": "RealTime-Glo luminescence; max response: stronger effect = lower value", "how_it_was_run": "(§5)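 Cells were seeded together with NanoLuc luciferase and a prosubstrate that viable cells reduce to a luciferase substrate. After a 5 h incubation at 37 C/5% CO2, compounds were added and luminescence was measured repeatedly during 40 h of treatment.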"}, "[10]": {"assay": "A CellTox Green Cytotoxicity Assay to monitor cytotoxicity in HEK293 cells - 24 hour (AID 1224875)", "how_it_was_run": "as §2"}, "[11]": {"assay": "A CellTox Green Cytotoxicity Assay to monitor cytotoxicity in HepG2 cells - 16 hour (AID 1224876)", "how_it_was_run": "(§6)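 Read-out is fluorescence of a cyanine dye excluded from live cells that stains DNA of dead HepG2 cells, with signal proportional to cytotoxicity. Plates were read at 0, 8, 16, 24, 32 and 40 h after compound addition.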"}, "[12]": {"assay": "qHTS RealTime-Glo MT Cell Viability Assay in HepG2 cells - 32 hour (AID 1224877)", "how_it_was_run": "as §1"}, "[13]": {"assay": "A CellTox Green Cytotoxicity Assay to monitor cytotoxicity in HepG2 cells - 40 hour (AID 1224879)", "how_it_was_run": "as §6"}, "[14]": {"assay": "qHTS RealTime-Glo MT Cell Viability Assay in HEK293 cells - 0 hour (AID 1224880)", "how_it_was_run": "as §5"}, "[15]": {"assay": "A CellTox Green Cytotoxicity Assay to monitor cytotoxicity in HepG2 cells - 24 hour (AID 1224878)", "how_it_was_run": "as §6"}, "[16]": {"assay": "qHTS RealTime-Glo MT Cell Viability Assay in HEK293 cells - 32 hour (AID 1224868)", "how_it_was_run": "as §4"}, "[17]": {"assay": "qHTS assay to identify small molecule antagonists of the estrogen related receptor (ERR) signaling pathway from Tox21 library (AID 1224848)", "how_it_was_run": "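Cells: ERR line, 2,000/well; 6 h preincubation 37 C/5% CO2. Cpd in DMSO via pin tool; 18 h, 37 C. ONE-Glo, 30 min RT, luminescence.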"}, "[18]": {"assay": "qHTS assay to identify small molecule agonists of the estrogen related receptor (ERR) signaling pathway from Tox21 library (AID 1224849; calls by dose curve)", "conditions": "ERR reporter cell line, ONE-Glo luciferase, 18 h", "how_it_was_run": "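ERR cells, 6 h pre-incubation 37 C/5% CO2; cpd in DMSO pinned; 18 h 37 C; ONE-Glo added, 30 min RT; luminescence read. Agonist mode, qHTS.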"}, "[19]": {"assay": "qHTS RealTime-Glo MT Cell Viability Assay in HepG2 cells - 8 hour (AID 1224873)", "how_it_was_run": "as §3"}}, "note": "Several values for one entry are separate records, joined by “and”; a condition that tells them apart may be missing. Equal values may be shown once. Results filed as inconclusive are left out. Where a call stands in place of a potency, no number is given. Some structures have more than one record in an assay (separate samples or runs), and their calls can disagree. Activity calls are given as the source filed them. Unless noted, the call rests on the fitted dose curve; in most records, active means well fitted curve in the direction sought with a large enough effect in the repeat runs; inconclusive means weak or mixed curves; inactive means no such curve, though single readings can be large; an effect the other way counts as inactive or inconclusive. Wherever activity change, positive = activation is given: nearly all actives have a fitted effect of over 15% in size. Wherever max response is given: nearly all actives have a fitted effect of over 50% in size. Wherever potency is given: potency means the concentration at half of the fitted maximal effect."}
{"smiles": "O=Cc1ccccc1C=O", "values": [{"measurement": "Potency", "setting": "[1]", "value": "inactive"}, {"measurement": "Potency", "setting": "[2]", "value": "inactive"}, {"measurement": "Potency", "setting": "[3]", "value": "inactive"}, {"measurement": "Potency", "setting": "[4]", "value": "inactive"}, {"measurement": "Potency", "setting": "[5]", "value": "inactive"}, {"measurement": "Potency", "setting": "[6]", "value": "38.9 µM (active) and inactive"}, {"measurement": "Potency", "setting": "[7]", "value": "inactive"}, {"measurement": "Potency", "setting": "[8]", "value": "inactive"}, {"measurement": "max response", "setting": "[9]", "value": "0.419% (inactive)"}, {"measurement": "Potency", "setting": "[10]", "value": "inactive"}, {"measurement": "Potency", "setting": "[11]", "value": "inactive"}, {"measurement": "Potency", "setting": "[12]", "value": "inactive"}, {"measurement": "Potency", "setting": "[13]", "value": "21.9 µM (active) and inactive"}, {"measurement": "Potency", "setting": "[14]", "value": "inactive"}]}
{"smiles": "C=CCNCC=C", "values": [{"measurement": "Potency", "setting": "[1]", "value": "inactive"}, {"measurement": "Potency", "setting": "[2]", "value": "inactive"}, {"measurement": "Potency", "setting": "[3]", "value": "inactive"}, {"measurement": "Potency", "setting": "[4]", "value": "inactive"}, {"measurement": "Potency", "setting": "[5]", "value": "inactive"}, {"measurement": "Potency", "setting": "[6]", "value": "inactive"}, {"measurement": "Potency", "setting": "[7]", "value": "inactive"}, {"measurement": "Potency", "setting": "[8]", "value": "inactive"}, {"measurement": "max response", "setting": "[9]", "value": "4.5% (inactive) and 4.18% (inactive)"}, {"measurement": "Potency", "setting": "[10]", "value": "inactive"}, {"measurement": "Potency", "setting": "[11]", "value": "inactive"}, {"measurement": "Potency", "setting": "[12]", "value": "inactive"}, {"measurement": "Potency", "setting": "[15]", "value": "inactive"}, {"measurement": "Potency", "setting": "[13]", "value": "inactive"}, {"measurement": "Potency", "setting": "[14]", "value": "inactive"}]}
{"smiles": "O=S1(=O)CCCO1", "values": [{"measurement": "Potency", "setting": "[1]", "value": "inactive"}, {"measurement": "Potency", "setting": "[2]", "value": "inactive"}, {"measurement": "Potency", "setting": "[3]", "value": "inactive"}, {"measurement": "Potency", "setting": "[4]", "value": "inactive"}, {"measurement": "Potency", "setting": "[16]", "value": "inactive"}, {"measurement": "Potency", "setting": "[5]", "value": "inactive"}, {"measurement": "Potency", "setting": "[6]", "value": "inactive"}, {"measurement": "Potency", "setting": "[7]", "value": "inactive"}, {"measurement": "Potency", "setting": "[8]", "value": "inactive"}, {"measurement": "max response", "setting": "[9]", "value": "5.89% (inactive) and 10.2% (inactive)"}, {"measurement": "Potency", "setting": "[10]", "value": "inactive"}, {"measurement": "Potency", "setting": "[11]", "value": "inactive"}, {"measurement": "Potency", "setting": "[12]", "value": "inactive"}, {"measurement": "Potency", "setting": "[15]", "value": "inactive"}, {"measurement": "Potency", "setting": "[13]", "value": "inactive"}]}
{"smiles": "CNC[C@H](O)c1ccc(O)c(O)c1", "values": [{"measurement": "Potency", "setting": "[1]", "value": "inactive"}, {"measurement": "Potency", "setting": "[3]", "value": "inactive"}, {"measurement": "Potency", "setting": "[17]", "value": "inactive"}, {"measurement": "activity change, positive = activation", "setting": "[18]; at 19 µM (top of the series)", "value": "16.5% (inactive)"}, {"measurement": "activity change, positive = activation", "setting": "[18]; at 92.4 µM (top of the series)", "value": "-7.74% (inactive)"}, {"measurement": "Potency", "setting": "[4]", "value": "inactive"}, {"measurement": "Potency", "setting": "[16]", "value": "inactive"}, {"measurement": "Potency", "setting": "[5]", "value": "inactive"}, {"measurement": "Potency", "setting": "[6]", "value": "inactive"}, {"measurement": "Potency", "setting": "[7]", "value": "inactive"}, {"measurement": "Potency", "setting": "[8]", "value": "inactive"}, {"measurement": "max response", "setting": "[9]", "value": "2.12% (inactive) and 11.8% (inactive)"}, {"measurement": "Potency", "setting": "[10]", "value": "inactive"}, {"measurement": "Potency", "setting": "[11]", "value": "inactive"}, {"measurement": "Potency", "setting": "[12]", "value": "inactive"}, {"measurement": "Potency", "setting": "[15]", "value": "inactive"}, {"measurement": "Potency", "setting": "[13]", "value": "inactive"}, {"measurement": "Potency", "setting": "[14]", "value": "inactive"}]}
{"smiles": "CC(C)[N+](C)(CCOC(=O)C1c2ccccc2Oc2ccccc21)C(C)C", "values": [{"measurement": "Potency", "setting": "[1]", "value": "inactive"}, {"measurement": "Potency", "setting": "[2]", "value": "inactive"}, {"measurement": "Potency", "setting": "[3]", "value": "inactive"}, {"measurement": "Potency", "setting": "[4]", "value": "inactive"}, {"measurement": "Potency", "setting": "[16]", "value": "inactive"}, {"measurement": "Potency", "setting": "[5]", "value": "inactive"}, {"measurement": "Potency", "setting": "[6]", "value": "inactive"}, {"measurement": "Potency", "setting": "[7]", "value": "inactive"}, {"measurement": "Potency", "setting": "[8]", "value": "inactive"}, {"measurement": "Potency", "setting": "[19]", "value": "inactive"}, {"measurement": "max response", "setting": "[9]", "value": "-23.6% (inactive) and -15.1% (inactive)"}, {"measurement": "Potency", "setting": "[10]", "value": "inactive"}, {"measurement": "Potency", "setting": "[11]", "value": "inactive"}, {"measurement": "Potency", "setting": "[12]", "value": "inactive"}, {"measurement": "Potency", "setting": "[13]", "value": "inactive"}]}
{"smiles": "NCCS(=O)(=O)O", "values": [{"measurement": "Potency", "setting": "[1]", "value": "inactive"}, {"measurement": "Potency", "setting": "[2]", "value": "inactive"}, {"measurement": "Potency", "setting": "[3]", "value": "inactive"}, {"measurement": "Potency", "setting": "[4]", "value": "inactive"}, {"measurement": "Potency", "setting": "[16]", "value": "inactive"}, {"measurement": "Potency", "setting": "[5]", "value": "inactive"}, {"measurement": "Potency", "setting": "[6]", "value": "inactive"}, {"measurement": "Potency", "setting": "[7]", "value": "inactive"}, {"measurement": "Potency", "setting": "[8]", "value": "inactive"}, {"measurement": "Potency", "setting": "[19]", "value": "inactive"}, {"measurement": "max response", "setting": "[9]", "value": "13.2% (inactive) and 2.94% (inactive)"}, {"measurement": "Potency", "setting": "[10]", "value": "inactive"}, {"measurement": "Potency", "setting": "[11]", "value": "inactive"}, {"measurement": "Potency", "setting": "[12]", "value": "inactive"}, {"measurement": "Potency", "setting": "[15]", "value": "inactive"}, {"measurement": "Potency", "setting": "[13]", "value": "inactive"}, {"measurement": "Potency", "setting": "[14]", "value": "inactive"}]}
